Assay outcomes: PubChem, National Center for Advancing Translational Sciences (NCATS)
The list is not random: actives were taken first. Their share in the collection is about 11%.
Tau fibril FP = qHTS for Inhibitors of Tau Fibril Formation, Fluorescence Polarization. Microtubule-associated protein tau (Homo sapiens), P10636. K18 P301L tau heparin fibrillization, Alexa594 FP, 6 h. Potency, µM (doses to about 57.7 µM), for the others: top-dose activity, negative = inhibition, usual class: inhibitors. 280,000 compounds, 0.39% hits. AID 1468, 2008; also: potency is read from the fitted curve at half-maximal effect; nearly all actives have a fitted effect of over 55% in size
Target sequence (P10636 561-689 P618L limits assumed): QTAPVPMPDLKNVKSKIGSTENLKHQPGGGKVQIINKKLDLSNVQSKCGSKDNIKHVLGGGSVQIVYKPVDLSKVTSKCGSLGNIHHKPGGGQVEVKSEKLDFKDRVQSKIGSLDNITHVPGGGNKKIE
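Compound effects on tau fibrillization are measured by Alexa 594 fluorescence polarization (ex 555, em 632 nm). K18 P301L tau is used at 15 uM with 0.24 uM labeled tracer, and 20 uM heparin induces aggregation over 6 hr at 37 C.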
Sfp inh = qHTS Assay for Inhibitors of Bacillus subtilis Sfp phosphopantetheinyl transferase (PPTase). 4'-phosphopantetheinyl transferase ffp (Bacillus subtilis), Q9F4F7. Biochemical Sfp PPTase activity, qHTS. Potency, µM, without a hit: largest response in the series, negative = inhibition, actives largely listed as inhibitors. 310,000 compounds, 3.5% hits;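 also: the enzyme is Sfp with the accession as filed and its product quenches rhodamine fluorescence; potency is read from the fitted curve at half-maximal effect; 0% = enzyme reaction without inhibitor and -100% = no enzyme wells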
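Step 1, compound plus 15 nM Sfp-PPTase, 15 min, room temperature. Step 2, add rhodamine-CoA (5 uM) and BHQ-2-YbbR (12.5 uM). Step 3, read 525/598 nm fluorescence at 0 and 30 min.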
G9a block = qHTS Assay for Inhibitors of Histone Lysine Methyltransferase G9a; G9a H3K9 monomethylation, AlphaScreen, 2 h; 350,000 compounds, 8.8% hits; Potency, µM (highest dose often 102 µM), for the others: at the highest dose activity, negative = inhibition, hits mostly inhibitors; Histone-lysine N-methyltransferase EHMT2 (Homo sapiens), Q96KQ7; also: potency is read from the fitted curve at half-maximal effect; nearly all actives have a fitted effect of over 75% in size
Target sequence (Q96KQ7 913-1193 limits assumed): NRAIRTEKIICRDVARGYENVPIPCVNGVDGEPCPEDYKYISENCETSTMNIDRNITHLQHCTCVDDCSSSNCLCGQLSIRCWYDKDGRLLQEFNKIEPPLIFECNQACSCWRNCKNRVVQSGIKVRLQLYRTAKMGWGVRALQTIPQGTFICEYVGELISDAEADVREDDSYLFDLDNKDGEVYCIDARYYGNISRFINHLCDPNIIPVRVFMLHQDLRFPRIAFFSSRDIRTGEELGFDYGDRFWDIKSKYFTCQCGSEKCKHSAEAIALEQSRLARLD
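Quantitative HTS format: methyltransferase activity on a biotin-tagged H3K9 peptide is measured by AlphaScreen, using a rabbit anti-monomethyl-H3K9 antibody with streptavidin donor and anti-IgG acceptor beads. Final levels are 20 nM enzyme, 500 nM peptide, 20 uM SAM; 2 h RT.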
FBPA coupling cs = qHTS Assay for Inhibitors of Fructose-1,6-bisphosphate Aldolase from Giardia Lamblia: Coupling assay counterscreen; coupling enzyme system counterscreen, AmpLite Red fluorescence; activity change, negative = inhibition, % at 58.2 µM, hits read low; 290,000 compounds, 0.67% hits; AID 2472, 2010; in the data active = activity change below about -30%
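Counterscreen of the coupled detection system alone, without aldolase: glyceraldehyde-3-phosphate coupling enzymes plus AmpLite Red readout. Compounds at 57.5 uM final, 10 min RT preincubation, 20 min RT reaction, fluorescence 525/598 nm.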
Tau ThT inhib = qHTS for Inhibitors of Tau Fibril Formation, Thioflavin T Binding; Microtubule-associated protein tau (Homo sapiens), P10636; recombinant tau K18 P301L, heparin-induced fibrillization, ThT fluorescence; Potency, µM (top dose mostly 57.4 µM), without a hit: at the highest dose activity, negative = inhibition, hits mostly inhibitors; 270,000 compounds, 2.1% hits; also: potency is read from the fitted curve at half-maximal effect; nearly all actives have a fitted effect of over 55% in size
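Aggregation was driven by heparin (20 uM final) acting on recombinant tau […] bearing P301L in 100 mM sodium acetate pH 7; fibrils were detected with Thioflavin T.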
Tau fluor cs = Counterscreen qHTS for Inhibitors of Tau Fibril Formation, Fluorescence Polarization. 280,000 compounds, 0.93% hits. tau K18 P301L Alexa594 fluorescence, heparin fibrillization. Potency, µM (highest dose often 57.7 µM), for the others: at the top dose activity change, negative = decrease; also: potency is read from the fitted curve at half-maximal effect; nearly all actives have a fitted effect of over 55% in size
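Human tau K18 P301L (15 uM unlabeled, 0.24 uM Alexa 594-labeled) in 100 mM sodium acetate pH 7 with 20 uM heparin, 6 hr at 37 C. ThT 30 uM added, 1 hr ambient; Alexa 594 FP and total fluorescence read at 555/632 nm.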
* hit, by the source's call; [ ] = remark or other dose. Unless noted, calls follow the shape of the dose curve; as a rule, active = well fitted curve in the direction sought with a large enough effect; inconclusive = small, poorly fitted or top-dose-only effect, or another doubt; inactive = no such curve, though single readings can be large; an effect the other way counts as inactive or inconclusive. Unless noted, % is scaled to controls: 0 for no effect and ±100 for the full control effect.

For CO[C@@H]1COC(=O)CC=C[C@@H](C)[C@@H]2C=C[C@@H](O)[C@@H](COC(=O)C/C=C\[C@H]1C)O2 the results were Tau fibril FP -3%[11.6 µM], Sfp inh 17%, FBPA coupling cs -1, Tau ThT inhib -1%[11.5 µM] and Tau fluor cs 0%[11.6 µM].
For O=C1NC(=O)N(Cc2ccccc2F)C1=O the results were Sfp inh inconclusive, G9a block 22µM* and FBPA coupling cs 4.
C/C(=C\c1ccccc1)CN1CCN(c2ccccc2)CC1 was read as Tau fibril FP -2%, Sfp inh -28%, G9a block 14µM*, FBPA coupling cs 0, Tau ThT inhib 2% and Tau fluor cs -3%.
For O=c1[nH][nH]c(C(F)(F)F)c1C=Nc1ccc(Cl)cc1 the results were Tau fibril FP -4%, Sfp inh -2%, G9a block -24%[12.7 µM], FBPA coupling cs 6, Tau ThT inhib -2% and Tau fluor cs -3%.
Screening O=[N+]([O-])c1cc(S(=O)(=O)N2CCCCCC2)ccc1F returned Tau fibril FP -7%, Sfp inh -2%, G9a block -6%[59 µM], FBPA coupling cs 15, Tau ThT inhib 16µM* and Tau fluor cs inconclusive.
For Cc1cc(N2CCN(C(=O)c3ccco3)CC2)c2ccccc2n1 the results were Tau fibril FP 6%, Sfp inh 22%, G9a block inconclusive, FBPA coupling cs 1, Tau ThT inhib -8% and Tau fluor cs -9%.
CCc1ccccc1NC(=O)COc1ccc2c(=O)c(Oc3cc(C)ccc3C)coc2c1 was read as Tau fibril FP 8%, Sfp inh 45µM*, G9a block -19%, FBPA coupling cs 3, Tau ThT inhib 3% and Tau fluor cs 0%.
Cc1ccccc1OCCn1cc(C(=S)N2CCN(C)CC2)c2ccccc21 was read as Tau fibril FP 6%, Sfp inh 5%, G9a block 40µM*, FBPA coupling cs -6, Tau ThT inhib -9% and Tau fluor cs -19%.
`COc1ccc(/C=c2\s/c(=C\C(=O)C(C)(C)C)[nH]c2=O)cc1O` gave Tau fibril FP 10%, Sfp inh -10%, FBPA coupling cs -2 and Tau fluor cs inconclusive.
Screening O=C1NC(c2ccccc2Br)=N/C1=C\c1ccco1 returned Tau fibril FP 1%, Sfp inh inconclusive, G9a block 45µM*, FBPA coupling cs -10 and Tau fluor cs -11%.
COC(=O)C1CCN(C(=O)C2CCC(=O)N(CCCc3ccccc3)C2)CC1 (centres undefined) was read as Sfp inh 14%, G9a block 11% and FBPA coupling cs 1.
`CCn1cc(C(=O)Nc2sc(C)c(C)c2C(=O)OC)cn1` gave Tau fibril FP 2%, Sfp inh -19%, G9a block inconclusive, FBPA coupling cs 1, Tau ThT inhib -14% and Tau fluor cs -1%.
`O=C(NC(=S)NCC1CCCO1)c1ccccc1Br` (centres undefined) gave Tau fibril FP 0%, Sfp inh 3%, G9a block 13%[59 µM], FBPA coupling cs 0, Tau ThT inhib 3% and Tau fluor cs 4%.
Screening CCc1nnc(NC(=O)CSc2ccc(-c3ccc(-n4cccn4)cc3)nn2)s1 returned G9a block 10µM*.
Screening Cc1ccc(S(=O)(=O)NCC(Nc2cccc(Cl)c2)c2ccccc2)cc1 (centres undefined) returned Tau fibril FP inconclusive, G9a block inconclusive, Tau ThT inhib -1% and Tau fluor cs inconclusive.
For Cc1nc2c(s1)sc1ccccc12 the results were Tau fibril FP 2%, Sfp inh 13%, G9a block 38%, FBPA coupling cs 1, Tau ThT inhib -5% and Tau fluor cs 0%.
Screening C=CCN1C(=O)C(CC(=O)O)SC1=Nc1ccc(N=Nc2ccccc2)cc1 (centres undefined) returned Tau fibril FP 7%, Sfp inh -8%, G9a block 40µM*, FBPA coupling cs 4, Tau ThT inhib 11µM* and Tau fluor cs -16%.
`C[N+]1(C)[C@@H]2CC(OC(=O)C(O)(c3cccs3)c3cccs3)C[C@H]1[C@@H]1O[C@@H]12` (some centres undefined) gave Sfp inh 7% and G9a block -3%[12.7 µM].
Screening CCCC(=O)OCC(=O)Nc1ccc(N=Nc2ccccc2)cc1 returned Tau fibril FP inconclusive, Sfp inh -1%, G9a block inconclusive, FBPA coupling cs 0, Tau ThT inhib 10µM* and Tau fluor cs inconclusive.
For O=C1NC(c2ccc(Br)cc2)Nc2sc3c(c21)CCC3 (centres undefined) the results were Tau fibril FP inconclusive, Sfp inh 40µM*, G9a block inconclusive, FBPA coupling cs -4, Tau ThT inhib inconclusive and Tau fluor cs -22%.
Cc1ccc(NC(=O)CCC(=O)NNS(=O)(=O)c2ccccc2)cc1C was read as Tau fibril FP -2%, Sfp inh 2%, G9a block -1%[59 µM], FBPA coupling cs 2, Tau ThT inhib -12% and Tau fluor cs -15%.
Screening CN/N=C(\Cc1nc2ccccc2[nH]1)c1ccc([N+](=O)[O-])cc1 returned Tau fibril FP 6%, Sfp inh 22µM*, G9a block inconclusive, FBPA coupling cs -4, Tau ThT inhib 13µM* and Tau fluor cs inconclusive.
Screening CCC(Sc1nc2ccc(N)cc2s1)C(=O)Nc1nccs1 (centres undefined) returned Tau fibril FP 0%, Sfp inh -5%, G9a block 13µM*, FBPA coupling cs 0, Tau ThT inhib 3% and Tau fluor cs -6%.
Screening c1ccc(N2CCOCCOCCOCCOCCOCC2)cc1 returned Tau fibril FP -10%, Sfp inh 15%, G9a block -10%, FBPA coupling cs 1, Tau ThT inhib -11% and Tau fluor cs -8%.
Cc1csc2nc(COc3ccc(NC(=O)COc4ccc(F)cc4)cc3)cc(=O)n12 was read as Tau fibril FP -8%, G9a block -24%[59 µM], Tau ThT inhib inconclusive and Tau fluor cs -10%.
For CC1=C(C(=O)NCc2ccccc2F)C2(CCCCC2)OC1=O the results were Tau fibril FP -1%, G9a block -10%[59 µM], Tau ThT inhib -17% and Tau fluor cs -28%.
